The list is not random: actives were taken first. Their share in the collection is about 3.5%.
MT1-MMP txn act – activates MT1-MMP transcription; HT1080 MT1-MMP promoter luciferase reporter, luminescence, overnight; stronger effect = higher value; activation factor at 10 µM; 86,000 tested, 0.16% active;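 active means activation factor of at least 2 for MT1-MMP transcription at 10 µM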
ERa coact pot – enhances coactivator binding to human estrogen receptor alpha | P03372 | TR-FRET ERalpha-LBD/SRC-Cy5 coactivator binding, 2 h; 100 = basal binding, no effect | coactivator binding (% of control), % at 25.6 µM | 86,000 tested, 1.3% active | AID 639; in the data active means activity above about 200%;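 further: binding measured in presence of low estradiol as agonist stimulus; 0% = peptide alone without receptor and 100% = receptor with peptide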
Target sequence (P03372 whole entry, looked up, the tested form may be a part): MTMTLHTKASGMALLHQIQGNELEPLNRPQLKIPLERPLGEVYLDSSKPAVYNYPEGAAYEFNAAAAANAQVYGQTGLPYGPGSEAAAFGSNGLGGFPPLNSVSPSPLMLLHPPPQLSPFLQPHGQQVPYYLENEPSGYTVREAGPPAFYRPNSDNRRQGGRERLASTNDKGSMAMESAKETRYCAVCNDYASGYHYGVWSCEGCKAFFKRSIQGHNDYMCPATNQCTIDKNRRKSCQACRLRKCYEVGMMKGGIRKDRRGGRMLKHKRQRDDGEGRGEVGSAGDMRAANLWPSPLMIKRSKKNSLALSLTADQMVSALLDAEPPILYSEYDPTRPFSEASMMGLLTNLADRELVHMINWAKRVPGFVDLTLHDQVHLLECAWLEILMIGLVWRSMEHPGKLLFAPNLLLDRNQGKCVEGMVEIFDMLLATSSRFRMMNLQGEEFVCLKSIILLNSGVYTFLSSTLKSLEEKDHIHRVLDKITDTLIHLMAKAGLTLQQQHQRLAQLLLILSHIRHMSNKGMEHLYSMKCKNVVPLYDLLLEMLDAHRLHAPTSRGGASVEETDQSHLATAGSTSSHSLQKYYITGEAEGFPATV
ERb SRC1 inh – blocks coactivator binding to human estrogen receptor beta | inhibition, % at 25.6 µM | TR-FRET ER-beta LBD / SRC1-Cy5 peptide binding; receptor agonist-loaded with 1 µM estradiol | 86,000 tested, 1.3% active | AID 633 | Q92731;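 active means compounds whose percent inhibition of the receptor-coactivator binding signal exceeds about 50% in the single-dose screen, limit read from the data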;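 further: 0% = receptor plus peptide wells without compound and 100% = peptide-only wells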
Smad3 inh – inhibitors of human Smad3 transcription factor binding. 88,000 tested, 0.29% active. inhibition, % at 25 µM. AID 630. TR-FRET Smad3/Dy647-FoxH1 peptide binding, europium anti-His. P84022;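 active means compounds that reduce the energy-transfer binding signal between the protein and its labelled peptide by more than half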;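 further: 0% = Smad3 plus labelled peptide maximal FRET and 100% = peptide-only background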
ERa coact inh – ER-alpha (human) coactivator binding inhibition | P03372 | TR-FRET ER-alpha LBD / SRC-1 peptide, estradiol-bound | inhibition, % at 25.6 µM | 86,000 tested, 1.7% active; in the data active means inhibition above about 50%;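 further: 0% = receptor plus peptide control and 100% = peptide only without receptor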
MMP-13 inhibitor – blocks human MMP13 activity; P45452; MMP-13 fTHP FRET cleavage, Mca fluorescence; inhibition, % at 4 µM; 65,000 tested, 0.07% active;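 active means inhibition above the mean of compound-free control plate wells plus 3 SD, cut at about 14% in these data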;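 further: 0% = DMSO wells and 100% = wells with reference MMP-13 inhibitor after basal subtraction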
The depositor's hits bear a star; . = no result given; [ ] = dose if it differs, or a comment.

SMILES	MT1-MMP txn act	ERa coact pot	ERb SRC1 inh	Smad3 inh	ERa coact inh	MMP-13 inhibitor
O=S1(=O)CCN(c2ccccc2CC(c2c[nH]c3ccccc23)c2c[nH]c3ccccc23)CC1	.	.	.	88*	.	.
C=CCSc1nc2sc(C)c(C)c2c(=O)n1CC=C	1.1	88	-2	-6	6	.
CCOC(=O)c1ccc(NC2=CC(=O)C(=O)c3ccccc32)cc1	1.1	105	3	78*	-1	.
CCCCc1cc2c(c(NC(C)=O)n1)c(=O)oc1ccccc12	0.9	270*[fluorescence artefact?]	16	-5	28	-7
Cc1oc(-c2ccc(Cl)cc2)nc1CN1CCCC(C(=O)NCc2cccnc2)C1 (centres undefined)	1.2	109	53*	-4	-7	4
Cc1cccc(-n2cnc(C(=O)N/N=C\c3ccc(Br)cc3)c2)n1	1	515*[fluorescence artefact?]	32	12	-8	.
Cc1ccc(C)c(C(=O)CC2(O)C(=O)Nc3ccccc32)c1 (centres undefined)	1.2	97	2	1	4	-2
C=CCNC(=O)C(C)Sc1ccc(Cl)cc1 (centres undefined)	1.1	102	-19	-1	-21	3
N#Cc1nc(-c2ccc(OCc3ccccc3)cc2)oc1N1CCOCC1	1.2	108	-1	-6	4	-56
CCOC(=O)N1CCN(S(=O)(=O)c2ccc(C(=O)Nc3nc4ccc(F)cc4s3)cc2)CC1	1.2	377*	5	-25	-5	-3
O=C(NCc1ccccc1)c1cccc(NC(=O)c2ccco2)c1	1.2	.	.	.	.	5
CCCCc1cc2c(c(NC(=O)CC)n1)c(=O)oc1ccccc12	1.1	121	40	-4	62*[fluorescence artefact?]	-2
CCCSc1nc(SCC(=O)NCc2ccccc2)c2c3c(sc2n1)COC(C)(CC)C3 (centres undefined)	1	298*[fluorescence artefact?]	-2	-178	-16	.
CCn1c(SCC(=O)c2ccc(Br)cc2)nnc1C(C)NC(=O)Cc1ccc(OC)cc1 (centres undefined)	.	93	17	0	-2	.
CC(C)c1cc(C(F)(F)F)n2nc(C(=O)Nc3ccc4c(c3)OCO4)cc2n1	1.3	91	3	-5	4	10
Cn1c(=O)c2c(nc(NCCc3ccccc3)n2CC(=O)NCCc2ccccc2)n(C)c1=O	1	229*[fluorescence artefact?]	34	2	17	4
CC(=O)Nc1nc(CC(C)C)cc2c1c(=O)oc1ccccc12	1.2	107	43	-14	1	-3
CC1CCCN(C(=O)Cn2c(-c3nonc3N)nc3ccccc32)C1 (centres undefined)	1.2	67	-18	-1	-27	-2
O=C(NCc1ccco1)c1cccc(S(=O)(=O)N2CCOCC2)c1	1	109	2	-1	-1	-1
CNc1ccc(Br)cc(C(=O)/C=C/c2cccc(OC)c2)c1=O	1.3	66	-4	2	66*[fluorescence artefact?]	.
O=C(Cn1cnc2sc(-c3ccccc3)cc2c1=O)NCCc1ccccc1	1.3	213*[fluorescence artefact?]	37	21	43	.
COc1cc(C(=O)Nc2ccc3c(c2)C(=O)N(CCC(=O)O)C3=O)cc(OC)c1OC	1	99	-14	6	-25	2
Cn1c([N+](=O)[O-])cnc1COC(N)=O	1.1	99	6	3	0	1
Cc1ccc2c(c1)c1c3n2CC(=C2C(=O)OC(C)(C)OC2=O)NC3CCC1 (centres undefined)	1	82	54*[fluorescence artefact?]	-6	44	-4
CCN1CCc2nc(NC(=O)C(c3ccccc3)c3ccccc3)sc2C1	1.2	114	-13	8	-16	.
SMILES	MT1-MMP txn act	ERa coact pot	ERb SRC1 inh	Smad3 inh	ERa coact inh	MMP-13 inhibitor
Cn1c(SCC(=O)N2CCOCC2)nnc1-c1cnccn1	1.1	104	-3	-9	-5	4
CC(C)(C)c1ccccc1OCC(=O)NCCC(=O)O	1	120	-8	1	-6	4
Cc1cc(C)n2nc(C(=O)Nc3ccc4c(c3)OCO4)nc2n1	1.3	48	49	7	59*[fluorescence artefact?]	4
O=C(CNC(=O)c1ccco1)OCc1ccc(Cl)cc1	1.1	133	60*	17	1	-3
COc1ccc(C2SCCN2S(=O)(=O)c2ccc(NC(C)=O)cc2)cc1 (centres undefined)	1.1	113	-3	19	7	.
COC(=O)c1cc(Nc2ncnc3c2cnn3-c2ccccc2)cc(C(=O)OC)c1	1.1	.	.	.	.	5
Cc1cc2ccccc2n1CCNC(=O)Cc1cccc2ccccc12	.	212*	5	4	0	.
Cc1nc(N)c(C#N)c(-c2ccccc2Cl)c1C	1.2	108	-1	-8	6	.
O=C(c1cc(-c2ccco2)on1)N1CCCc2ccccc21	1.3	95	52*	10	66*	1
COc1ccccc1N1CCN(C(=O)c2cc3c(s2)CCC3)CC1	1.2	61	43	5	64*	.
COc1ccc(/C=N/Nc2ncc(-c3ccccc3)cn2)c(OC)c1	0.8	422*[fluorescence artefact?]	27	18	38	.
CC1=NN(c2cccc(C(=O)O)c2)C(=O)/C1=C\C=C\c1ccco1	1.9	15	89*[fluorescence artefact?]	40	83*[fluorescence artefact?]	.
CN(C)CCCSc1nc2ccccc2[nH]1	.	.	.	12	.	.
O=C(c1sc2ccccc2c1Cl)N(Cc1cccs1)C1CCS(=O)(=O)C1 (centres undefined)	1.1	89	4	-13	58*[fluorescence artefact?]	-1
Nc1nc(N)c(N=Nc2ccc(C(=O)O)c(O)c2)c(N)n1	.	.	.	55*	.	.
COc1ccccc1NS(=O)(=O)c1cccs1	1.1	103	-4	7	4	.
O=Cc1cn(-c2ccccc2)nc1-c1cc2c(ccc3ccccc32)oc1=O	1.2	230*[fluorescence artefact?]	38	4	52*	.
CS(=O)(=O)N(CCc1ccccc1)CC(=O)Nc1ccc2c(c1)OCO2	1.1	47	46	6	62*[fluorescence artefact?]	-5
COc1ccc(-n2cnnc2SCC(=O)N2CCN(c3ccccc3)CC2)cc1	.	74	-15	0	-6	.
CC(=O)Nc1nc(C(=O)Nc2c(C)n[nH]c2C)cs1	1.2	116	-3	7	-6	-1
CC(=C1C(=O)c2ccccc2C1=O)N1CCN(Cc2ccccc2)CC1	1.1	714*[fluorescence artefact?]	-2	0	0	-1
CSc1ccc(C2C(C#N)=C(N)Oc3c2ccc(=O)c2c(C)oc(C)c32)cc1 (centres undefined)	1.1	64	58*	8	78*	0
Cc1cc(C)n2nc(C(=O)OCC(=O)Nc3ccc4c(c3)OCO4)nc2n1	1.1	99	17	4	16	-3
O=C(Nc1ccc2c(c1)OCO2)c1nn(-c2ccccc2)c(=O)c2ccccc12	1.2	96	-7	3	-11	4
Cc1cc(NC(=O)CSc2nc(C(C)C)nc3sc4c(c23)CCCC4)no1	1.2	206*[fluorescence artefact?]	18	9	0	-4
